Read-out in assay [1]: Interleukin-1 alpha (IL1a), IL1A (gene 3552)
The assay can be described thus: BSK_KF3CT_IL1a: BioMAP Diversity Plus: KF3CT Assay for Interleukin-1 alpha (IL1a) Biomarker Activity (AID 2283070). The following applies: primary human keratinocytes with fibroblasts; actives raise or lower the signal. The method, boiled down: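 Readout is IL-1a level by ELISA, compared bidirectionally with DMSO as baseline. Cells: human keratinocytes co-cultured with foreskin fibroblasts, harvested 24 h post-dose.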

Read-out in assay [2]: TIMP metallopeptidase inhibitor 2 (TIMP2), TIMP2 (gene 7077)
Briefly: BSK_KF3CT_TIMP2: BioMAP Diversity Plus: KF3CT Assay for TIMP metallopeptidase inhibitor 2 (TIMP2) Biomarker Activity (AID 2283071). The settings on record: primary human keratinocytes with fibroblasts; actives raise or lower the signal. The method, boiled down:
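Chemicals were dosed onto human skin primary co-cultures of keratinocytes and foreskin fibroblasts, and TIMP-2 was measured by ELISA after 24 hours. Activity in either direction was fitted relative to DMSO.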

Read-out in assay [3]: Transforming growth factor beta 1 (TGFb1), TGFB1 (gene 7040)
Briefly: BSK_KF3CT_TGFb1: BioMAP Diversity Plus: KF3CT Assay for Transforming growth factor beta 1 (TGFb1) Biomarker Activity (AID 2283072). The following applies: primary human keratinocytes with fibroblasts; actives raise or lower the signal. The method, boiled down: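 KF3CT co-culture (keratinocytes + fibroblasts), 24 h exposure → TGF-b1 ELISA → bidirectional fit, DMSO = baseline. Parallel SRB total-protein staining (0.1% SRB, 10% TCA fixation, 560 nm) for cytotoxicity.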

Read-out in assay [4]: C-C motif chemokine 2 (Homo sapiens) (UniProt P13500)
The assay can be described thus: BSK_KF3CT_MCP1: BioMAP Diversity Plus: KF3CT Assay for Monocyte Chemoattractant Protein 1 (MCP1/CCL2) Biomarker Activity (AID 2283073). The following applies: primary human keratinocytes with fibroblasts; actives raise or lower the signal. In short, it runs like this:
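ELISA read-out of MCP-1, 24 h post-dose, in primary human skin keratinocytes co-cultured with fibroblasts. Parallel SRB staining monitors cytotoxicity; changes fitted both directions relative to DMSO.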

Read-out in assay [5]: Matrix Metallopeptidase 9 (MMP9), MMP9 (gene 4318)
The assay can be described thus: BSK_KF3CT_MMP9: BioMAP Diversity Plus: KF3CT Assay for Matrix Metallopeptidase 9 (MMP9) Biomarker Activity (AID 2283074).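 For AC50: MMP9 protein level quantified by ELISA in the co-culture.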 The settings on record: primary human keratinocytes with fibroblasts; actives raise or lower the signal. In short, it runs like this:
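Values come from bidirectional fitting relative to DMSO of MMP-9 levels, which were measured by ELISA. Measurements were taken 24 h after chemical dosing of a keratinocyte and foreskin fibroblast co-culture.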

Read-out in assay [6]: urokinase plasminogen activator (uPA), PLAU (gene 5328)
The assay can be described thus: BSK_KF3CT_uPA: BioMAP Diversity Plus: KF3CT Assay for urokinase plasminogen activator (uPA) Biomarker Activity (AID 2283075). The following applies: primary human keratinocytes with fibroblasts; actives raise or lower the signal. In short, it runs like this: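 Values derive from bidirectional fitting against DMSO controls. Keratinocyte/foreskin fibroblast co-cultures received chemical; 24 h later uPA was detected by ELISA, with SRB total-protein staining in parallel wells for overt cytotoxicity.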

Read-out in the next assay: CD40, CD40 (gene 958)
Briefly: BSK_LPS_CD40: BioMAP Diversity Plus: LPS Assay for CD40 Biomarker Activity (AID 2283076). The following applies: primary human HUVEC with PBMC; actives raise or lower the signal. The method, boiled down:
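In the LPS system of human endothelial cells with peripheral blood mononuclear cells, CD40 levels were read by ELISA 24 h post-treatment. Signal changes in either direction were fitted against the DMSO baseline, with parallel SRB protein staining.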

Read-out in assay [7]: E-selectin (Homo sapiens) (UniProt P16581)
The assay can be described thus: BSK_LPS_Eselectin: BioMAP Diversity Plus: LPS Assay for Eselectin Biomarker Activity (AID 2283077). The settings on record: primary human HUVEC with PBMC; actives raise or lower the signal. The method, boiled down:
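E-selectin ELISA on LPS-stimulated endothelial cell/PBMC co-cultures, read 24 h post-treatment; gains and losses fitted against DMSO. Parallel SRB staining (0.1% SRB after 10% TCA fixation, 560 nm) flags overt cytotoxicity.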

Read-out in assay [8]: Interleukin-8 (IL8), CXCL8 (gene 3576)
Briefly: BSK_LPS_IL8: BioMAP Diversity Plus: LPS Assay for Interleukin-8 (IL8) Biomarker Activity (AID 2283078). The settings on record: primary human HUVEC with PBMC; actives raise or lower the signal. The method, boiled down: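 ELISA read-out of IL-8 after 24 h chemical treatment of LPS-activated endothelial/PBMC human primary co-cultures. Changes either up or down relative to DMSO; overt cytotoxicity checked by sulforhodamine B staining in parallel wells.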

The nature of assay [9]: BSK_LPS_SRB: Viability Assessment in the BioMAP Diversity Plus: LPS Assay (AID 2283079).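 Note: total protein by sulforhodamine B absorbance as a cytotoxicity measure; measured one day after compound addition; fitted in both directions against DMSO so loss or gain of signal counts.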 The settings on record: primary human HUVEC with PBMC. In short, it runs like this:
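SRB viability endpoint: cells fixed with 10% TCA, stained with 0.1% SRB, read at 560 nm, 24 h post-dose. HUVEC/PBMC co-culture; signal change in either direction scored relative to DMSO.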

Several values for one entry are separate records, joined by “and”; a condition that tells them apart may be missing. Equal values may be shown once. Some structures have more than one record in an assay (separate samples or runs), and their calls can disagree. Activity calls are given as the source filed them. Rule for the calls: active = hit-call score of the fitted dose curve at least 0.9, where 1 is the maximum; inactive = score below 0.9.

Sequence of E-selectin (Homo sapiens) (P16581 whole entry, looked up): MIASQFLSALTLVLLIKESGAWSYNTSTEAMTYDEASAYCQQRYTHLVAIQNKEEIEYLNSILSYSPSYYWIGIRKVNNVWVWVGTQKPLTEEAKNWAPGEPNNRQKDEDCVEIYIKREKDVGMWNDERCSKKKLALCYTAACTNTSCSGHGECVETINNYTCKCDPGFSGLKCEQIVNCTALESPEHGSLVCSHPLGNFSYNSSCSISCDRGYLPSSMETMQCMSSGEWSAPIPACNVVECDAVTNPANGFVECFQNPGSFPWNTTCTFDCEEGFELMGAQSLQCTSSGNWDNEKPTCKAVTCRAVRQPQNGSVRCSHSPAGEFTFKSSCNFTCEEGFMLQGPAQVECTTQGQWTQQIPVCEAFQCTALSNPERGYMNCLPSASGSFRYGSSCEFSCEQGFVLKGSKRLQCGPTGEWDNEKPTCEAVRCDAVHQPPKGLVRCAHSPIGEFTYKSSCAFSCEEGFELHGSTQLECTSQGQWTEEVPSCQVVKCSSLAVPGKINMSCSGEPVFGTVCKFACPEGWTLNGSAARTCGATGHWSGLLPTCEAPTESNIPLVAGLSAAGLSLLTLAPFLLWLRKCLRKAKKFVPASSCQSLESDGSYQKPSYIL

What is called AC50 is the midpoint of the concentration-response curve, whichever way the signal moves. On to `OC(c1ccc(Cl)cc1)(c1cncnc1)c1ccccc1Cl` (centres undefined), for which the outcome in assay [1], in assay [2], in assay [3], in [4], in [5] and in assay [6] was inactive. Moreover, the result in assay [7] and in assay [8] was inactive. Also, the AC50 with CD40, CD40 (gene 958) was 15.8 µM (active); in [9], 23.2 µM (active).

As to `CCOC(=O)CC(SP(=S)(OC)OC)C(=O)OCC` (centres undefined), the result in assay [1], in assay [2], in assay [3], in assay [4], in [5] and in [6] was inactive. Besides, the outcome in the assay with CD40, CD40 (gene 958) was “inactive”; in [7] it was “inactive”; in [8], “inactive”; in assay [9], “inactive”.

`C#CCOS(=O)OC1CCCCC1Oc1ccc(C(C)(C)C)cc1` (centres undefined): the concentration at half-maximal activity (AC50) in assay [1] was 14.8 µM (active); in [2], 14 µM (active); in assay [4] it was 10.2 µM (active); in assay [5] it was 12.1 µM (active); in assay [6], 14.3 µM (active); with CD40, CD40 (gene 958), 6.59 µM (active). Also, the AC50 in assay [7] is 4.28 µM (active); in [9], 12.6 µM (active). The outcome in assay [3] was inactive.

Regarding `CCc1nn(C)c(C(=O)NCc2ccc(C(C)(C)C)cc2)c1Cl`, the AC50 was 29.5 µM (active) in assay [1]; 27.7 µM (active) in [2]; 27.1 µM (active) in [4]; 30.6 µM (active) in [5]; 35.4 µM (active) in assay [6]; 24.3 µM (active) with CD40, CD40 (gene 958). Further, the figures for the AC50 in assay [7], in [8] and in [9] were 20 µM (active), 20 µM (active) and 30 µM (active), respectively. Further, in assay [3], the result was inactive.

For the molecule `COc1nc(C)nc(NC(=O)NS(=O)(=O)c2ccccc2CCC(F)(F)F)n1`, the result in assay [1], in assay [2], in assay [3], in [4], in [5] and in assay [6] was inactive. Further, the outcome is “inactive” in the assay with CD40, CD40 (gene 958); “inactive” in assay [7]; “inactive” in assay [9]. Further, the AC50 in assay [5] is 23.7 µM (active).

For `COc1nc(C)nc(NC(=O)NS(=O)(=O)c2ccccc2Cl)n1`, the outcome in assay [1], in assay [2], in assay [3], in [4], in assay [5] and in [6] was inactive. For the same molecule, the outcome with CD40, CD40 (gene 958) was “inactive”; in assay [7], “inactive”; in assay [9] it was “inactive”. Moreover, the AC50 in assay [2] was 31.6 µM (active).

Take `CO/C=C(/C(=O)OC)c1ccccc1Oc1cc(Oc2ccccc2C#N)ncn1`: the outcome in assay [1], in assay [2], in [3], in assay [4], in assay [5] and in assay [6] was inactive. The outcome with CD40, CD40 (gene 958) was “inactive”; in assay [7], “inactive”. The concentration at half-maximal activity (AC50) is 2.7 µM (active) in assay [5]; 19.9 µM (active) and 10 µM (active) and 12.9 µM (active) with CD40, CD40 (gene 958); 10.9 µM (active) and 5.78 µM (active) and 5.72 µM (active) in [7].

On to `CN(C)C(=S)SSC(=S)N(C)C`, for which the AC50 in [1] is 6.44 µM (active); in assay [2], 6.4 µM (active); in [3], 8.71 µM (active); in [4], 5.09 µM (active); in [5], 7.1 µM (active); in [6] it was 10.3 µM (active). Further, the AC50 with CD40, CD40 (gene 958) was 24.7 µM (active); in [7], 28.5 µM (active); in assay [8], 26.5 µM (active); in assay [9], 22.9 µM (active).

For the molecule `COP(=S)(OC)Oc1nc(Cl)c(Cl)cc1Cl`, the result in assay [1], in [2], in [3], in assay [4], in assay [5] and in assay [6] was inactive. The outcome with CD40, CD40 (gene 958) was “inactive”; in assay [8], “inactive”; in assay [9], “inactive”. Moreover, the AC50 in assay [7] was 32.5 µM (active).

Regarding `O=C(O)c1nc(Cl)ccc1Cl`, the AC50 in assay [1] is 0.148 µM (active). Also, the outcome in [1], in [2], in assay [3], in [4], in assay [5] and in [6] was inactive. The outcome in the assay with CD40, CD40 (gene 958) was “inactive”; in assay [7], “inactive”; in assay [9], “inactive”.

In the case of `CCOC(=O)C(Cl)Cc1cc(-n2nc(C)n(C(F)F)c2=O)c(F)cc1Cl` (centres undefined), the result in [1], in assay [2], in [3], in assay [4], in assay [5] and in assay [6] was inactive. Moreover, the outcome in the assay with CD40, CD40 (gene 958) was “inactive”; in [7] it was “inactive”; in assay [8], “inactive”; in assay [9] it was “inactive”.

Regarding `CCCCNC(=O)n1c(NC(=O)OC)nc2ccccc21`, the results for the AC50 in [1] and in assay [9] were 20 µM (active) and 7.48 µM (active), respectively. Besides, the outcome in assay [2] was “inactive”; in assay [3] it was “inactive”; in assay [4] it was “inactive”; in [5] it was “inactive”; in [6] it was “inactive”; with CD40, CD40 (gene 958) it was “inactive”. Further, in [7], the outcome was inactive.

Consider `COc1cnc(OC)n2nc(NS(=O)(=O)c3c(OCC(F)F)cccc3C(F)(F)F)nc12`, for which the outcome in [1], in assay [2], in assay [3], in [4], in assay [5] and in assay [6] was inactive. Also, the outcome was “inactive” with CD40, CD40 (gene 958); “inactive” in [7]; “inactive” in assay [9]. Moreover, the AC50 in assay [6] is 29.6 µM (active).
